The source of these data is PubChem BioAssay (EPA / NIEHS).

A word on the AC50: it is the midpoint of the concentration-response curve, whichever way the signal moves.

Active and inactive are the calls of the source. Rule for the calls: active = hit-call score of the fitted dose curve at least 0.9, where 1 is the maximum; inactive = score below 0.9.

Read-out in the first experiment: Tumor necrosis factor receptor 1 (TNFRSF1A), TNFRSF1A (gene 7132)
In words: LTEA_HepaRG_TNFRSF1A: Life Technologies and Expression Analysis (LTEA) Assay for Tumor necrosis factor receptor 1 (TNFRSF1A) using HepaRG (AID 2283535). To be noted: mRNA level, 48 h; actives raise or lower the signal. In short, it runs like this: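 Read-out is TNFRSF1A transcript level by TaqMan qRT-PCR, normalized to three housekeeping genes, scored as gain or loss of signal versus 0.5% DMSO. Human HepaRG cells received test chemicals for 48 h at up to 100 uM (half-log series).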
Consider `ClCCOCCCl`, for which the molecule was called inactive. Same read-out and setting: the result for `Clc1ccc(C(c2ccc(Cl)cc2)C(Cl)(Cl)Cl)cc1` reads “inactive”; that for `[As]#[In]`, “inactive”; that for `O=Cc1ccco1`, “inactive”. Same read-out and setting: the result for `Nc1cc(Cl)cc(C(=O)O)c1Cl` reads “inactive”; that for `Nc1ccc(Oc2ccc(N)cc2)cc1`, “inactive”. Turning to `O=C1CCCO1`, the AC50 was 77 µM (active). Consider `CC(C)N(Cc1ccccc1)C(=O)C(C)(C)C`, for which the molecule was called inactive. For the molecule `COC(=O)c1ccccc1N`, the outcome was inactive. Same read-out and setting: the result for `CCNS(=O)(=O)C(F)(F)C(F)(F)C(F)(F)C(F)(F)C(F)(F)C(F)(F)C(F)(F)C(F)(F)F` reads “inactive”; that for `Clc1ccc(C(c2ccc(Cl)cc2)C(Cl)Cl)cc1`, “inactive”; that for `c1ccc2c(c1)-c1cccc3cccc-2c13`, “inactive”. Take `C1=Cc2cccc3cccc1c23`: the call was inactive. As to `CCC[CH2][Sn]([Cl])([CH2]CCC)[CH2]CCC`, the AC50 is 50 µM (active). Take `CC(C)(O)c1cnn2c(-c3ccc(F)c(-c4c(F)cccc4C#N)c3)cnc2n1`: the molecule was classed as inactive. In the case of `c1ccc(NNc2ccccc2)cc1`, the molecule was classed as inactive. Take `CN(C)c1ccc(C(=O)c2ccc(N(C)C)cc2)cc1`: the call was inactive.

With `CCCCC(CC)COC(=O)c1ccc(C(=O)OCC(CC)CCCC)c(C(=O)OCC(CC)CCCC)c1` (centres undefined), the call was inactive. For `CN(C)C(=O)Nc1ccc(Cl)cc1`, the molecule was classed as inactive.

In the case of `Cc1ccc(N)cc1`, the outcome was inactive. As for `Nc1ccc([N+](=O)[O-])cc1`, the call was inactive. Same read-out and setting: for `CC(O)CCO` (centres undefined) the value was “inactive”.

With `Oc1ccc2ccc3cccc4ccc1c2c34`, the result was inactive. The same measure, in the same setting: the result for `CCCCCCCCCCCCCN1CC(C)OC(C)C1` (centres undefined) reads “inactive”; that for `C[N+](C)(C)CC1CO1` (centres undefined), “inactive”; that for `Cc1ccc([N+](=O)[O-])cc1`, “inactive”.

Read-out in the next experiment: Thyroid Hormone Responsive (THRSP), THRSP (gene 7069)
As to the kind of experiment: LTEA_HepaRG_THRSP: Life Technologies and Expression Analysis (LTEA) Assay for Thyroid Hormone Responsive (THRSP) using HepaRG (AID 2283536). To be noted: mRNA level, 48 h; actives raise or lower the signal. In short, it runs like this: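 mRNA induction or loss relative to 0.5% DMSO vehicle was fitted bidirectionally across an eight-point curve whose highest exposure was 100 uM. Human HepaRG liver cells received chemicals in duplicate over 48 h before RNA extraction.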
On to `ClCCOCCCl`, for which the call was inactive.

In the case of `c1ccc(N=Nc2ccccc2)cc1`, the molecule was classed as inactive. For the molecule `Clc1ccc(C(c2ccc(Cl)cc2)C(Cl)(Cl)Cl)cc1`, the AC50 is 68.1 µM (active).

In the case of `[As]#[In]`, the call was inactive. Still for that read-out and setting: for `O=Cc1ccco1` the value was “inactive”; for `Nc1cc(Cl)cc(C(=O)O)c1Cl`, “inactive”. On the same count and under the same terms, for `Nc1ccc(Oc2ccc(N)cc2)cc1` the value was “inactive”; for `O=C1CCCO1`, “inactive”; for `CC(C)N(Cc1ccccc1)C(=O)C(C)(C)C`, “inactive”. Still for that read-out and setting: the result for `COC(=O)c1ccccc1N` reads “inactive”. On to `CCNS(=O)(=O)C(F)(F)C(F)(F)C(F)(F)C(F)(F)C(F)(F)C(F)(F)C(F)(F)C(F)(F)F`, for which the concentration at half-maximal activity (AC50) was 48.2 µM (active). Still for that read-out and setting: for `Clc1ccc(C(c2ccc(Cl)cc2)C(Cl)Cl)cc1` the value was 90.5 µM (active).

Turning to `c1ccc2c(c1)-c1cccc3cccc-2c13`, the molecule was classed as inactive. Same read-out and setting: the result for `C1=Cc2cccc3cccc1c23` reads “inactive”; that for `c1ccc2c(c1)oc1ccccc12`, “inactive”. Regarding `CCC[CH2][Sn]([Cl])([CH2]CCC)[CH2]CCC`, the AC50 is 2.84 µM (active). On to `CC(C)(O)c1cnn2c(-c3ccc(F)c(-c4c(F)cccc4C#N)c3)cnc2n1`, for which the molecule was classed as inactive. Regarding `c1ccc(NNc2ccccc2)cc1`, the molecule was classed as inactive. In the case of `CN(C)c1ccc(C(=O)c2ccc(N(C)C)cc2)cc1`, the call was inactive.

As to `CCCCC(CC)COC(=O)c1ccc(C(=O)OCC(CC)CCCC)c(C(=O)OCC(CC)CCCC)c1` (centres undefined), the call was inactive.

Consider `CN(C)C(=O)Nc1ccc(Cl)cc1`, for which the outcome was inactive.

Take `Cc1ccc(N)cc1`: the outcome was inactive. Regarding `Nc1ccc([N+](=O)[O-])cc1`, the outcome was inactive. On the same count and under the same terms, for `CC(O)CCO` (centres undefined) the value was “inactive”; for `Oc1ccc2ccc3cccc4ccc1c2c34`, “inactive”. As to `CCCCCCCCCCCCCN1CC(C)OC(C)C1` (centres undefined), the molecule was called inactive. On to `C[N+](C)(C)CC1CO1` (centres undefined), for which the molecule was called inactive. Turning to `Cc1ccc([N+](=O)[O-])cc1`, the call was inactive.
